# Sm TGR inh = blocks Schistosoma mansoni thioredoxin glutathione reductase; Q962Y6; purified TGR, DTNB reduction, TNB absorbance 405 nm; Potency, µM (series often up to 114 µM), for the others: at the top dose activity change, negative = inhibition, hits mostly inhibitors; 3% of 360,000 active; AID 485364; further: on the % scale 0 is the no-effect control and ±100 the full control effect; nearly all actives have a fitted effect of over 60% in size
#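 First, TGR (20 nM dispensed) and NADPH were mixed with compound. Second, a 15 min room-temperature incubation followed. Third, further NADPH and then DTNB were added to start the reaction. Finally, TNB absorbance was monitored kinetically.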
# Pf growth 48h = P. falciparum growth inhibition at 48 hours (one generation). P. falciparum luciferase growth in erythrocytes, 48 h. 5.9% of 310,000 active. AID 504832. Potency, µM (highest dose often 28.7 µM), inactives show at the highest dose activity change, negative = inhibition, usual class: inhibitors; further: on the % scale 0 is the no-effect control and ±100 the full control effect
#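 Parasite viability was followed by luminescence of a genomically integrated firefly luciferase. Cultures held 0.1% parasitemia at 2% hematocrit (final), incubated under 5% CO2 at 37 C.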
# AMA1 RON2 block = inhibitors of Plasmodium falciparum AMA1-RON2 interaction; AID 720542; Potency, µM (top dose mostly 58.2 µM), inactives show at the top dose activity change, negative = inhibition, hits mostly inhibitors; AlphaScreen AMA1-biotinylated RON2 peptide binding; 0.2% of 360,000 active;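 further: 0% = vehicle wells and -100% = peptide control; nearly all actives have a fitted effect of over 45% in size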
#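 AMA1 (3D7) with his tag at 25 nM final met compounds first, then biotinylated RON2 peptide at 25 nM; detection used donor plus acceptor beads, 10 µg/mL apiece, read by AlphaScreen after 30 min at room temperature.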
# Pf growth 96h = inhibits malaria parasite growth, 96 h. Potency, µM (highest dose often 28.7 µM), inactives show at the top dose activity change, negative = inhibition, most hits filed as inhibitors. P. falciparum luciferase reporter growth, 96 h. 6.9% of 320,000 active; further: on the % scale 0 is the no-effect control and ±100 the full control effect
#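 96 h incubation, 37 C, 5% CO2, of luciferase-reporter P. falciparum-infected RBCs (2% hematocrit, 0.05% parasitemia final) with test compounds; endpoint luminescence.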
# NS1 inh = inhibitors of influenza NS1 protein function | Potency, µM (titrated, usually from 46.1 µM), for the others: at the top dose activity, positive = more growth | 0.4% of 270,000 active | AID 2326; calls by dose curve; further: actives are rising curves; nearly all actives have a fitted effect of over 50% in size
#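 Recovery from NS1-induced slow growth read by OD600 in budding yeast switched to galactose assay medium (pH 6.0, -URA) at 1:100 dilution. Compound 23 nl per well; the matching strain lacking NS1 serves as control.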
# An asterisk follows results filed as active; ? = inconclusive; / = not tested or not shown; [ ] = dose if it differs, or a comment. Only some compounds are listed: those with a hit (about 11% of all), similar ones and a draw of the others. Unless noted, the call rests on the fitted dose curve; in most records, active means well fitted curve in the direction sought with a large enough effect; inconclusive means small, poorly fitted or top-dose-only effect, or another doubt; inactive means no such curve, though single readings can be large; an effect the other way counts as inactive or inconclusive. Potency means the concentration at half of the fitted maximal effect.
SMILES,Sm TGR inh,Pf growth 48h,AMA1 RON2 block,Pf growth 96h,NS1 inh
CCCCNC(=O)C(CC)(ONc1ccccc1C(F)(F)F)c1ccccc1OC (centres undefined),9%,10µM*,?,?,/
C=CC[C@@H](CC(=O)N[C@H](CO)Cc1ccccc1)C(=O)N[C@H](COC(=O)[C@@H](CC=C)Cc1ccc(F)cc1)Cc1c[nH]c2ccccc12,/,/,-16%,/,/
Cc1ccc(C(=O)COC(=O)c2cc(-c3ccc(Cl)cc3)nc3ccccc23)cc1,0%,/,/,/,/
Cc1ccc(C)c(OCCn2cc(/C=C(\C#N)C(=O)NCc3cccs3)c3ccccc32)c1,2%,4.7µM*,-16%,3.3µM*,9%
C=CCNC(=O)CN1CCN(C(c2ccccc2)c2ccccc2)CC1,-14%,?,-11%,13µM*,-9%
O=S(=O)(NC1CCCC1)c1cccc(S(=O)(=O)N2CCC(n3nnc4ccccc43)CC2)c1,-1%,10µM*,-9%,42%,2%
COCCCN1C(=O)c2[nH]nc(-c3ccccc3O)c2C1c1ccc(Cl)cc1 (centres undefined),6%,?,15%,?,/
CCOC(=O)c1c(C)n(OCc2ccccc2)c2ccc3nonc3c12,-14%,?,13%,?,-8%
CCCNC(=O)C1(C)CCCN(Cc2ccc(-c3ccccn3)cc2)C1 (centres undefined),/,/,12%,/,/
COc1ccccc1N(CC(=O)NCCC1=CCCCC1)S(=O)(=O)c1ccccc1,/,?,5%,25%,-6%
Cc1cc(C(=O)NCC(=O)OC(C(=O)Nc2cc(C(F)(F)F)ccc2Cl)c2ccccc2)ccc1[N+](=O)[O-] (centres undefined),10%,/,-12%,?,30%
O=C(Nc1cccc(F)c1)c1ccc(-c2ccccc2C(F)(F)F)o1,?,?,/,15µM*,-61%
O=C(Nc1ccc(F)cc1F)N1CCN(C/C=C/c2ccccc2)CC1,6%,/,-6%,?,-52%
COCCN(C(=O)COC(=O)c1c(-c2ccccc2)noc1C)c1c(N)n(Cc2ccccc2)c(=O)[nH]c1=O,-21%,?,-3%,12µM*,-10%
COc1ccc(S(=O)(=O)NCCc2sc3nc(-c4ccc(C)cc4)nn3c2C)cc1C,-4%,/,/,/,/
CC(CNC(=O)c1ccc(C#N)cc1)NC(=O)c1ccc(C#N)cc1 (centres undefined),-15%,5%,-3%,22%,5%
Cc1cc(C)c(OCC(=O)OCCNC(=O)c2cccnc2)c(C)c1,35µM*,7%,7%,-1%,3%
Cc1ccc(NC(=O)COC(=O)CCc2c(C)nc3nc(N)nn3c2C)cc1C,-3%,-1%,6%,14%,/
CC(Oc1ccccc1F)C(=O)NNC(=O)CC(C)c1ccccc1 (centres undefined),3%,-20%,84%,11%,/
Cc1ccc(OCCC(=O)OCC(=O)NCCc2ccc(Cl)cc2)cc1,-25%,?,11%,-1%,/
Nc1ccc2cc3ccc(N)cc3nc2c1,/,3.8µM*,/,2.4µM*,/
O=C1CCc2cc(S(=O)(=O)NCc3ccc(F)cc3)cc3c2N1CC3,-3%,-9%,3%,23%,/
COc1cccc(-n2c(SCc3c(C)noc3C)nnc2-c2cccc(S(=O)(=O)N(C)C)c2)c1,-9%,12µM*,-9%,?,0%
COCCNC(=O)CN1C(=O)NC2(CCCCCC2)C1=O,6%,0%,-4%,16%,-2%
CN(c1ccccc1)S(=O)(=O)c1cccc(C(=O)Nc2cccc(C(=O)NC3CC3)c2)c1,-3%,5.2µM*,15%,6.6µM*,/
SMILES,Sm TGR inh,Pf growth 48h,AMA1 RON2 block,Pf growth 96h,NS1 inh
CCc1ccc2c(c1)C1(NN=C(c3ccc(C)cc3)S1)C(=O)N2 (centres undefined),-28%,0.41µM*,22%,?,2%
Cc1nn(-c2ccccc2)c(N)c1-c1ccccc1,2%,92%,-8%,240%,/
NNC(=O)Cn1nc(Cc2ccccc2)n(N)c1=O,-19%,-22%,13%[11.6 µM],33%,/
CCOC(=O)CC(NC(=O)c1ccco1)c1ccccc1Cl (centres undefined),10%,-16%,-8%,0%,1%
CNc1cncc(-c2ccc(O)cc2C)n1,/,/,15%,/,/
COc1cc(/C=C/[N+](=O)[O-])ccc1O,35µM*,?,-19%,?,-55%
Cc1cnc(NC(=O)Cc2ccc(S(=O)(=O)N3CCOCC3)s2)s1,/,/,51%,/,/
O=C(CCn1cnc2ccccc21)N=Nc1c(O)[nH]c2ccccc12,-16%,-12%,8%,-12%,3%
Cc1ccc(NC(=O)CN(C)C(=O)COc2c(Cl)cc(Cl)c3ccc(C)nc23)cc1,-11%,4.1µM*,-4%,1.7µM*,10%
Oc1ccc(NCc2ccccc2OCc2ccccc2Cl)cc1,35µM*,/,/,/,/
C[C@@H]1CN([C@@H](C)CO)C(=O)CCCn2nncc2CO[C@H]1CN(C)Cc1ccccc1C(F)(F)F,/,/,-5%,/,/
O=C(Nc1ccc(Cl)cc1)[C@@H]1[C@@H]2C(=O)N(c3cccc(F)c3)C(=O)[C@@H]2[C@H]2C=CC=NN21,22µM*,-2%,11%,-12%,11%
CCOC(=O)c1c(NC(=O)c2c(-c3ccccc3)noc2C)sc(C)c1-c1ccccc1,-25%,/,-9%,6.6µM*,14%
COc1ccc(CCC(=O)Nc2ccc(C(=O)c3ccncc3)cc2)cc1,20%,-4%,-8%,-23%,-3%
Cc1cc(C)c(NC(=O)COC(=O)c2cc([N+](=O)[O-])ccc2N2CCOCC2)c(C)c1,-4%,5%,-9%,21%,8%
COc1ccccc1NC(=S)N1CCC(c2nc3cc(C)c(C)cc3[nH]2)CC1,3%,?,-7%,12µM*,?
C=CCC1(CC=C)CCCN1C(=O)c1cc(COc2ccc(C)nc2)on1,-5%,?,0%,-5%,-21%
Cc1cc(C(=O)N2CCCC(N3CCN(c4ccccc4C)CC3)C2)nc(C)n1 (centres undefined),-26%,-11%,7%,35%,8%
Clc1nc(-c2ccccc2)ncc1Oc1ccccc1,/,/,129%,/,/
C[C@]12CCC3c4ccc(O)cc4CCC3C1CC/C2=N\N (some centres undefined),/,/,-5%,/,/
COc1ccc(S(=O)(=O)N(CC(=O)NCc2ccco2)C2CCCCC2)cc1OC,?,?,0%,-25%,-5%
CCOC(=O)c1c(CCl)nc2ccccc2c1-c1ccccc1,25µM*,-1%,-16%,3%,4%

# Bioassay records as filed in PubChem.
